JMJD2A Tudor inh: inhibitors of human JMJD2A Tudor domain; Potency, µM (titrated, usually from 114 µM), for the others: top-dose activity change, negative = inhibition, hits mostly inhibitors; AlphaScreen JMJD2A-Tudor / H3K4me3 peptide binding; actives 4.4% (n = 390,000); O75164; note: % is set by controls: 0 for no effect and ±100 for the full control effect; nearly all actives have a fitted effect of over 50% in size
Sfp PPTase inh: Sfp phosphopantetheinyl transferase inhibition. Potency, µM, for the others: largest response in the series, negative = inhibition, hits mostly inhibitors. Q9F4F7. actives 3.5% (n = 310,000). Biochemical Sfp PPTase activity, qHTS;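 note: the enzyme is Sfp with the accession as filed and its product quenches rhodamine fluorescence; 0% = enzyme reaction without inhibitor and -100% = no enzyme wells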
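Compounds were incubated with enzyme (final 15 nM) for 15 min at room temperature before substrate addition started the reaction. Fluorescence at 525 nm excitation, 598 nm emission was recorded immediately and after 30 minutes.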
G9a block: inhibitors of human histone lysine methyltransferase G9a; AID 504332; G9a H3K9 monomethylation, AlphaScreen, 2 h; Potency, µM (series often up to 102 µM), for the others: top-dose activity, negative = inhibition, actives largely listed as inhibitors; actives 8.8% (n = 350,000); Q96KQ7; note: % is set by controls: 0 for no effect and ±100 for the full control effect; nearly all actives have a fitted effect of over 75% in size
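Readings reflect AlphaScreen signal from monomethyl-H3K9 antibody detection. HMT at 20 nM; substrate b-H3K9 500 nM; cofactor SAM 20 uM; 2 h RT reaction; compounds tested as titrations in qHTS with 15 min preincubation.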
BAZ2B inh: BAZ2B (human) inhibition; AlphaScreen BAZ2B-H3K14Ac peptide displacement; AID 504333; actives 4.4% (n = 360,000); Q9UIF8; Potency, µM (highest dose often 114 µM), inactives show at the top dose activity change, negative = inhibition, actives largely listed as inhibitors; note: % is set by controls: 0 for no effect and ±100 for the full control effect; nearly all actives have a fitted effect of over 60% in size
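AlphaScreen displacement of biotin-H3(5-23)K14Ac peptide (50 nM final) from BAZ2B (50 nM final) in PBS pH 7.4, 0.01% Tween-20; complex preformed 30 min RT, then compounds (top 110 uM) 30 min RT, beads 20 min dark.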
HP1b binding inh: HP1-beta chromodomain-methylated histone interaction inhibition; actives 0.56% (n = 390,000); AID 540317; AlphaScreen HP1-beta / biotin-H3K9me3 peptide binding; Potency, µM (series often up to 114 µM), without a hit: top-dose activity change, negative = inhibition, actives largely listed as inhibitors; note: nearly all actives have a fitted effect of over 70% in size
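HP1-beta protein (50 nM final) preincubated 30 min at room temperature with biotinylated H3(1-18)K9me3 peptide (50 nM) in PBS pH 7.4, 0.01% Tween-20, then compound added for 30 min. AlphaScreen streptavidin donor/nickel chelate acceptor beads (10 ug/mL final), 30 min dark, luminescence read.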
* = called active by the depositor; ? = inconclusive; · = no result given; [ ] = remark or other dose. In the library only some 12% were active in any assay of this set; here they are far more common. Calls come from the whole dose curve; as a rule, active = well fitted curve in the direction sought with a large enough effect; inconclusive = small, poorly fitted or top-dose-only effect, or another doubt; inactive = no such curve, though single readings can be large; an effect the other way counts as inactive or inconclusive. Potency is the fitted concentration of half-maximal effect.

SMILES	JMJD2A Tudor inh	Sfp PPTase inh	G9a block	BAZ2B inh	HP1b binding inh
COc1ccccc1CNc1ccc([N+](=O)[O-])cc1C	-30.8%[57.1 µM]	-8.2%	·	?	-20.1%
Cc1ccc([N+](=O)[O-])cc1NC(=S)NC(=O)c1c(Cl)cnn1C	-9.3%	44.7µM*	·	-7.0%	20.0%
O=C(NC(=S)Nc1ccc2c(c1)OCCO2)c1ccccc1	?	-8.1%	39.8µM*	44.7µM*	?
Cc1ccc(N2N=C(c3ccc(F)cc3)CC2c2ccco2)cc1 (stereo not drawn)	197.9%	?	?	2.7%	290.2%
CC(Oc1ccc(-c2nnco2)cc1)C(=O)N1CCOCC1 (stereo not drawn)	-0.7%	·	-12.3%[59 µM]	0.6%	22.5%
O=c1ccc2[n+]([O-])c3ccc(O)cc3oc-2c1	-19.6%	?	10µM*	10µM*	?
Cc1n(-c2ccccc2)c2ccc(Cl)cc2[n+]1CCO	?	-9.4%	8.91µM*	-16.8%	-19.6%
Cc1ccccc1-n1c(SCc2csc(Nc3ccccc3)n2)nnc1-c1cccnc1	?	-15.2%	25.1µM*	?	-14.7%
Cc1ccc(S(=O)(=O)N2CCC[C@H]2C(=O)OCC(=O)N2c3ccccc3NC(=O)C2(C)C)cc1	-18.8%	·	·	·	17.3%
CCOCCCNC(=O)/C(C#N)=C/c1cc(C)c(O)c(C)c1	-12.3%	12.6%	-49.7%	-8.1%	52.7%
O=C(C1CCC(Cn2c(=S)[nH]c3ccccc3c2=O)CC1)N1CCOCC1 (stereo not drawn)	?	-1.9%	?	-7.3%	17.4%
CC1CCCCN1C(=O)CSc1nc2ccsc2c(=O)n1Cc1ccccn1 (stereo not drawn)	-6.5%	1.7%	·	-2.3%	23.8%
O=c1oc(-c2ccccc2NS(=O)(=O)c2ccccc2)nc2ccccc12	-15.1%	9.2%	-2.4%[12.7 µM]	-3.6%	14.6%
Cc1ccc(-c2ccc(=O)n(CC(=O)NCCc3ccc(Cl)cc3)n2)cc1	89.1µM*	·	-6.9%[59 µM]	2.3%	2.9%
Nc1c(S(=O)(=O)O)cc(Nc2ccc(Nc3nc(Cl)nc(Nc4ccc(S(=O)(=O)O)cc4)n3)c(S(=O)(=O)O)c2)c2c1C(=O)c1ccccc1C2=O	·	·	1µM*	·	·
COc1ccc(NS(=O)(=O)c2ccc(-n3cnnn3)cc2)cc1OC	-4.3%	7.9%	?	-2.8%	20.4%[57 µM]
CCCCCC1(C)NC(=S)N(c2ccccc2)N1 (stereo not drawn)	50.1µM*	39.8µM*	?	?	-6.9%
Cc1ccc(-c2onc(C)c2C)cc1S(=O)(=O)N1CCN(c2ccccc2F)CC1	-15.6%	·	2.6%[59 µM]	-1.0%	29.6%
COc1ccccc1NC(=O)c1cc([N+](=O)[O-])ccc1NCCN1C(=O)CCC1=O	-30.3%	-9.5%	·	?	48.0%
Cc1cccc(C)c1NC(=O)CNC(=O)c1cccnc1	-3.8%	10.3%	79.4µM*	-13.5%	51.4%
N#CC1=C(SCC(=O)Nc2ccc(C(=O)O)cc2)NC(=O)CC1c1ccco1 (stereo not drawn)	-21.1%	31.6µM*	·	-20.9%	4.6%
Cc1ccccc1OCC(O)CN1CCN(CC(O)COc2ccccc2C)C(C)C1 (stereo not drawn)	2µM*	?	17.8%[2.33 µM]	22.4µM*	?
COc1ccc(NC2CCCN(Cc3cccc4cnccc34)C2)cc1 (stereo not drawn)	?	24.6%	44.7µM*	44.7µM*	-11.0%
COc1ccc(S(=O)(=O)NC2(C(F)(F)F)NC(=O)N(CCc3ccccc3)C2=O)cc1 (stereo not drawn)	0.4%	19.4%	44.7µM*	-12.7%	34.7%
Cc1c(C(=O)NCCc2ccc(Cl)cc2)sc2nc3n(c(=O)c12)CCCC3	-32.6%	·	?	39.8µM*	53.3%
SMILES	JMJD2A Tudor inh	Sfp PPTase inh	G9a block	BAZ2B inh	HP1b binding inh
CCCSc1nnc(NC(=O)c2cc(=O)c3ccccc3o2)s1	-10.1%	·	-32.9%[59 µM]	-2.9%	26.4%
CCOC(=O)c1ccc(NC(=O)c2c(Cl)cc(C)nc2C)cc1	-11.1%	-13.1%	50.1µM*	-33.1%	10.9%
CC(C)CC1NC(=O)N(CC(=O)N2CCN(S(=O)(=O)c3ccc(Cl)cc3)CC2)C1=O (stereo not drawn)	-1.3%	0.8%	12.4%[59 µM]	-6.7%	35.4%
COC1(OC)N=C(N)C2(C#N)C(c3ccc4c(c3)OCO4)C12C#N (stereo not drawn)	-30.2%	9.3%	50.1µM*	?	1.1%
COc1ccc(CN2CCN(Cc3ccccc3F)CC2)cc1OC	5.62µM*	?	8.91µM*	35.5µM*	?
O=C(C1=C[C@@H]2[C@H]3C(=O)N(c4ccccc4)C(=O)[C@H]3[C@@H](C(=O)c3ccc(Cl)cc3)N2C=C1)c1ccccc1	·	-9.4%	11.2µM*	?	·
N=c1c(C(=O)NCCN2CCOCC2)cc2c(=O)n3ccccc3nc2n1CCc1ccccc1	-32.5%	1.0%	?	-12.0%	16.6%[57 µM]
Cc1ccc(C)c(N2CCN(C(=O)c3ccc4nc(-c5ccco5)c(-c5ccco5)nc4c3)CC2)c1	-29.1%	20µM*	-8.1%[0.0925 µM]	?	-13.7%
Cc1cc(C(=O)NCC(=O)OCC(=O)N(C)C2CCCCC2)ccc1[N+](=O)[O-]	-11.9%	-7.2%	-7.9%[59 µM]	6.4%	-8.7%
O=c1[nH]c(=S)[nH]cc1Oc1ccc(Cl)cc1	?	·	·	·	50.4%
O=C(CSc1ccc2nnc(-c3cccnc3)n2n1)NCC1CCCO1 (stereo not drawn)	-3.5%	15.3%	?	1.2%	55.3%
CCc1ccc(CN2CCC(n3nccc3NC(=O)c3ccccc3)CC2)o1	-30.4%	1.6%	17.8%	-29.7%	35.1%
Cc1ccc(SC(C)C(=O)NCCC2=CCCCC2)cc1 (stereo not drawn)	2.4%	7.9%	66.1%[59 µM]	31.8%	10.7%
Cc1cccc(-c2nsc(SCC(=O)c3ccc(Cl)cc3)n2)c1	44.3%	-11.0%	-12.2%	12.6%	80.8%
COc1ccc(/C=C/C(=O)NC(=S)Nc2cc([N+](=O)[O-])ccc2O)cc1OC	89.1µM*	-6.2%	28.2µM*	?	?
CCc1nn(CC(=O)NC(C)CCc2ccccc2)c(=O)c2cc3c(OC)cccc3n12 (stereo not drawn)	7.3%	·	26.3%[59 µM]	2.4%	21.5%

Source: PubChem BioAssay
